# Measurements taken from the supplement of paper PMC3334620.
# In all, about 33,000 sequences were measured (“E-score (-0.5 to 0.5)”: median about -8e-05, highest 2% from about 0.23 on). What follows is part of a selection rich in the highest values, with near analogues and random picks from the rest.
# Target: T1, Nrg2 (UniProt P38082)
# T1 sequence: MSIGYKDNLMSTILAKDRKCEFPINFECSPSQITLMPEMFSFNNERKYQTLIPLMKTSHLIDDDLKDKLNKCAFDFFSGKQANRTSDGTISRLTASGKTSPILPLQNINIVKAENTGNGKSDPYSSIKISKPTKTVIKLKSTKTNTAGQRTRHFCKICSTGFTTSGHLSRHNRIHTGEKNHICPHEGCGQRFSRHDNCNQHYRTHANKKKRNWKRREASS
# Assay: PBM E-score (8-mer binding enrichment) (E-score (-0.5 to 0.5)); higher = stronger / more preferred TF binding
# Settings: protein concentration: 100 nM; construct: GST-full length
# Protocol: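 Universal 'all 10-mer' protein binding microarrays (Agilent AMADID 015681) probed with GST-tagged S. cerevisiae TFs (full-length or DBD) made by in vitro transcription/translation (PURExpress), about 100-200 nM. Bound TF was detected with fluorescent anti-GST. Each ungapped 8-mer (which stands for itself and its reverse complement) is scored by the PBM enrichment score (E-score), a modified Wilcoxon-Mann-Whitney statistic from -0.5 to +0.5, computed with the Universal PBM Analysis Suite. Scale: above 0.35 generally sequence-specific binding.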
row,Sequence,PBM E-score
1,GATACAAA,0.18
2,CCGCCCTC,-0.112
3,CAAATATC,0.256
4,ATCCGAAC,0.0668
5,AAGGGGTC,0.239
6,AATTTGAC,0.127
7,CCCCTTGC,-0.0115
8,TAGGACAA,0.049
9,ACTTTAAG,0.243
10,TAACCCAA,-0.00379
11,CGTTGACA,0.00462
12,GACAACCA,0.122
13,CTTCGGAC,0.0444
14,GTCCCTGA,0.356
15,AACAATAG,-0.124
16,ACAGGGAT,0.295
17,AGCAACTC,-0.0833
18,CCCTGTCC,0.0104
19,AGCGGGTC,-0.21
20,CATGCAAG,0.088
21,ATATATAC,0.329
22,GTCCTGGA,-0.261
23,GGGACGAA,0.0439
24,ATAATCGA,0.0835
25,AAATTGTT,0.0684

row,Sequence,PBM E-score
1,CAACGGTG,-0.187
2,ATAATCAT,0.235
3,CTAAGAGA,-0.0214
4,CAGATGGC,-0.107
5,AAAAATGA,0.0139
6,CAGTTGCC,-0.092
7,CAGGGTCA,0.0802
8,CGAACGCA,0.282
9,CAAATATA,0.03
10,AACCCTAG,0.0468
11,ATCATTAA,0.171
12,CACAATAC,0.173
13,GAAAAATC,0.099
14,GCCCTGAA,0.22
15,AGCGACCA,-0.0183
16,AGGGCCCT,0.432
17,TGACGTAA,-0.175
18,AGCGTCGC,-0.0577
19,AACAGGGG,0.105
20,GCCCCCTA,-0.212
21,ACAAGGAC,-0.0546
22,AGGGTTTA,0.235
23,GGGGTCTA,0.203
24,ATGATCTA,0.236
25,TCATGCAA,0.192

row,Sequence,PBM E-score
1,GCAAGTGA,-0.0727
2,GACCCCTA,0.151
3,ATAAATTC,0.0818
4,TAGATACA,0.0563
5,AATATATG,0.225
6,CAGGGATC,0.238
7,AGGGAATG,0.032
8,CCGCGGGA,0.284
9,AGCGCGCT,0.187
10,ATATTAAT,0.286
11,CGCAGTGA,-0.0744
12,TCAACGGA,-0.0313
13,GAAATGAC,0.249
14,ACTCTATG,0.056
15,CGGGGGAC,-0.242
16,AGGGTTCA,0.281
17,TGCGCTAA,0.0259
18,CGGGTCGC,-0.0689
19,CAAATGGA,-0.0362
20,GTTGCCAA,0.0119
21,AAAGAGGC,-0.228
22,CATGGCCG,0.258
23,CGCGCTGA,0.0409
24,GAAAGAAA,0.281
25,ATAGTAAC,0.074

row,Sequence,PBM E-score
1,GGGCCCCC,-0.279
2,AATTCAAC,0.256
3,CGTATTAG,0.0345
4,AAATCGAA,0.111
5,CACCTCAG,-0.11
6,CGTACTTA,0.115
7,GCCTGAGC,-0.213
8,CAAGAGAA,0.232
9,AACCTGGA,-0.00995
10,GAATATTC,0.24
11,ATAAATAG,0.0238
12,AATCTAAC,0.0101
13,AATTCTAT,-0.0322
14,ACTCTTTA,-0.0446
15,GTAATTGA,0.00642
16,CCTAATCG,0.16
17,ATTATTCC,0.0891
18,GACCCTAA,0.237
19,CCACGGGC,-0.139
20,GGCCGCCA,0.0869
21,ATTATACA,-0.00719
22,AGTGGTCA,-0.145
23,GCCGTCTA,-0.0529
24,CTTCGTTC,-0.00176
25,CGTGAAGA,-0.0995

row,Sequence,PBM E-score
1,CATACTAC,0.151
2,AAAAGGGC,0.12
3,AGTCAGGA,0.0134
4,ATGGACCC,0.206
5,CTACAAAG,0.116
6,ATTAGTTC,0.158
7,GATACCCC,0.0656
8,GATATCGA,0.0243
9,AGGGTTCC,0.189
10,AATGCTGC,0.0363
11,CCCTGCCC,-0.1
12,TTATTAAA,0.196
13,CAATTTCC,0.108
14,GCATATCA,0.256
15,ACCAAGGA,-0.0125
16,CCTAACTC,-0.0633
17,GAAGAACA,0.155
18,AAATTCCA,0.254
19,ATACGCAG,-0.235
20,AAGGTGCG,-0.0555
21,AACCCATT,0.00038
22,AACCCTTG,0.194
23,CCCGCAAG,-0.15
24,GTACGTCA,-0.102
25,AAAGCCCG,-0.147

row,Sequence,PBM E-score
1,AAGGGACT,0.123
2,CGTCACAG,0.282
3,AGGAGCAC,0.0739
4,ACCATCAC,-0.0188
5,GGCATGCA,-0.113
6,TCCAGACA,-0.0642
7,ATCGAGCA,0.0824
8,AAATTCGC,0.234
9,ATTGCAAG,0.137
10,AGTAATAG,0.247
11,TAACTAGA,0.256
12,CACTAATA,0.133
13,GACTCTCA,-0.0326
14,GAGTCAGC,-0.151
15,TATACAAA,0.148
16,TACCCCAA,0.247
17,CAATCCAC,-0.0677
18,CATGGGGA,0.135
19,TTAACAAA,0.094
20,AGCGTTAT,-0.0753
21,GTTTACGA,-0.00773
22,CGTTTGAA,0.00719
23,ACCCTAGT,-0.0371
24,CAATTGCC,-0.00722
25,AGGGAATA,0.245

row,Sequence,PBM E-score
1,ATGGGTCC,0.0519
2,GCAACAAA,0.176
3,CAACGCGC,0.215
4,GGGGTCCA,0.27
5,AACTCAAG,-0.0395
6,GGACAAGA,0.159
7,GTTTAATA,0.198
8,CGGGTCTC,-0.0571
9,CAGCGTTC,0.0488
10,ATAATTAA,0.264
11,AATAAATG,0.158
12,CGGCTATA,-0.0676
13,ACAGGGCC,0.295
14,GGGTAGGA,-0.0916
15,TCGCACGA,-0.00406
16,AACGGCAT,0.23
17,CAGACAAC,0.178
18,CGGTTTGC,-0.0375
19,AGCCGCGA,-0.0535
20,GCGACAGA,0.238
21,AGGGACGC,0.196
22,CCCGAGGC,-0.176
23,TCCAGGGA,0.242
24,GAGGTCCA,-0.0725
25,AGTGGCTG,0.126
